Screens: PubChem, National Center for Advancing Translational Sciences (NCATS)
Only some compounds are listed: those with a hit (about 19% of all), similar ones and a draw of the others.
TDP1 cell noCPT = qHTS for Inhibitors of human tyrosyl-DNA phosphodiesterase 1 (TDP1): qHTS in cells in absence of CPT; DT40 Tdp1-/- hTDP1 cells, no CPT, ATP luminescence, 48 h; Potency, µM (series often up to 46.2 µM), inactives show at the top dose activity change, negative = growth inhibition, actives largely listed as inhibitors; actives 15% (n = 420,000); AID 686978, 2013; further: potency means the concentration at half of the fitted maximal effect; nearly all actives have a fitted effect of over 55% in size
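Seeded 400 DT40-hTDP1 cells/well (vehicle DMSO, no 20 nM CPT); pinned compounds; ≥48 hr at 37 °C; CellTiter-Glo luminescence as viability measure.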
HT1080NT lethal = qHTS for induction of synthetic lethality in tumor cells producing 2HG: qHTS for the HT-1080-NT fibrosarcoma cell line. actives 1.6% (n = 360,000). HT-1080-NT fibrosarcoma viability, CellTiter-Glo ATP luminescence, 48 h. Potency, µM (titrated, usually from 46.1 µM), without a hit: at the highest dose activity, negative = less viability, hits mostly cytotoxic. AID 686970, 2013;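 further: NT is the 2HG producing partner of a matched IDH1 knockdown line; potency means the concentration at half of the fitted maximal effect; 0% = DMSO-treated cells and -100% = media-only wells without cells; nearly all actives have a fitted effect of over 55% in size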
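Fibrosarcoma NT cells, 750 per well in 5% FBS RPMI, were exposed to compound for 48 hours. Viability: CellTiter-Glo luminescence.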
TDP1 cell CPT = qHTS for Inhibitors of human tyrosyl-DNA phosphodiesterase 1 (TDP1): qHTS in cells in presence of CPT; chicken DT40 Tdp1-/-;hTDP1 cells + 20 nM CPT, ATP luminescence, 48 h; Potency, µM (titrated, usually from 46.2 µM), for the others: top-dose activity change, negative = growth inhibition, actives largely listed as inhibitors; actives 12% (n = 420,000); further: potency means the concentration at half of the fitted maximal effect; nearly all actives have a fitted effect of over 55% in size
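Chicken DT40 Tdp1-/- cells complemented with human TDP1, 400 cells/well, exposed to compounds plus 20 nM camptothecin for at least 48 h at 37 C; viability read as ATP content by CellTiter-Glo luminescence.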
IL-1B inflam inh = qHTS for Inhibitors of Inflammasome Signaling: IL-1-beta AlphaLISA Primary Screen; THP-1 LPS/ATP IL-1B secretion, AlphaLISA, 16 h; hits give low values; activity change, % at 57.5 µM; actives 4.7% (n = 360,000); AID 743279, 2014; in the data active means activity change below about -50%; inconclusive means mostly about -30% to -49%
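Secreted IL-1B measured by AlphaLISA bead assay after 16 h compound exposure of THP-1 cells; compounds (final up to 57.5 uM) added 1 h before LPS (250 ng/mL) and ATP (1.25 mM) stimulation; lower signal means less secretion.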
ELG1 repair inh = qHTS screen for small molecules that inhibit ELG1-dependent DNA repair in human embryonic kidney (HEK293T) cells expressing luciferase-tagged ELG1. AID 504467, 2011. actives 2.3% (n = 330,000). Potency, µM (doses to about 46.1 µM), without a hit: top-dose activity change, negative = inhibition, actives largely listed as inhibitors. HEK293T ELG1-luciferase reporter, luminescence, 16 h; DNA damage induced by 5-fluorouridine; further: potency means the concentration at half of the fitted maximal effect; nearly all actives have a fitted effect of over 55% in size
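Overnight (16 hr) co-exposure of 2,000 cells/well to 5-fluorouridine and compound at 37 °C preceded detection. Luciferase was quantified via ONE-Glo luminescence; loss of signal denotes inhibition.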
HT1080 IDH1KD tx = qHTS for induction of synthetic lethality in tumor cells producing 2HG: qHTS for the HT-1080-IDH1KD cell line. HT-1080 IDH1 knockdown viability, ATP luminescence, 48 h. Potency, µM (titrated, usually from 46.1 µM), for inactives: top-dose activity, negative = toxicity, actives largely listed as cytotoxic. actives 2% (n = 360,000). AID 686971, 2013;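 further: potency means the concentration at half of the fitted maximal effect; 0% = DMSO wells and -100% = cell-free medium wells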
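In this qHTS, HT-1080 cells depleted of IDH1 are exposed for 48 h at 37 °C to compound titrations. Toxicity is scored from CellTiter-Glo luminescence, with DMSO as full viability and medium alone as none.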
An asterisk follows results filed as active; i = inactive; u = inconclusive; x = no result shown; [ ] = another dose, or the depositor's remark. Unless noted, the call rests on the fitted dose curve; in most records, active means well fitted curve in the direction sought with a large enough effect; inconclusive means small, poorly fitted or top-dose-only effect, or another doubt; inactive means no such curve, though single readings can be large; an effect the other way counts as inactive or inconclusive. Unless noted, on the % scale 0 is the no-effect control and ±100 the full control effect.

SMILES | TDP1 cell noCPT | HT1080NT lethal | TDP1 cell CPT | IL-1B inflam inh | ELG1 repair inh | HT1080 IDH1KD tx
COc1ccc(-c2nc(-c3ccc(O)cc3O)cs2)cc1OC | u | u | u | -67.4* | 9.1% | u
COc1ccc(-c2cn3c(C)c(C(=O)N4CCc5ccccc5C4)sc3n2)cc1 | 20.6µM* | -21.4% | 18.4µM* | 53.8 | u | u
CCOc1ccc(CC(=O)Nc2c(C(=O)Nc3ccccc3)oc3ccccc23)cc1OCC | u | -16.0% | u | -14.0 | 17.9% | -9.9%
CCCCCc1cc(=O)oc2c(C(CCN3CCCC(C)C3)c3ccc4c(c3)OCO4)c(OC)cc(OC)c12 (stereo not drawn) | u | -4.7% | u | -53.5* | u | -1.6%
O=C(COc1ccccc1)Nc1sc2c(c1C(=O)Nc1ccccc1Cl)CCCCC2 | -3.4% | x | 4.0% | x | x | x
Nc1ccc(S(=O)(=O)NCC(=O)OC2CCOC2=O)cc1[N+](=O)[O-] (stereo not drawn) | -4.2% | -0.3% | -9.3% | 3.7 | 2.8% | 2.3%
COc1cc(-c2nnc3sc(Cc4ccccc4)nn23)cc(OC)c1OC | u | -9.8% | 20.6µM* | 99.9 | -8.5% | -25.6%
COc1cccc(/C=C/c2nc3ccccc3c(=O)n2-c2ccc(C)c(C)c2)c1OC | 8.2µM* | x | 10.3µM* | x | x | x
CCN(c1ccccc1)S(=O)(=O)c1nnc(NC(=O)C2CCCCC2)s1 | -0.6% | x | 3.2% | x | x | x
O=Cc1c[nH]c2cccc(OCc3ccccc3)c12 | 23.1µM* | -4.2% | u | -79.3* | u | -20.9%
CC(C)(C)OC(=O)N1CCC(c2c(C(=O)NC3CCN(Cc4ccccc4)CC3)cnn2-c2ccc(F)cc2F)CC1 | 8.2µM* | x | 11.6µM* | x | x | x
COc1ccc(Cn2c(=O)n(Cc3ccco3)c(=O)c3oc4ccccc4c32)cc1 | 23.1µM* | x | u | x | x | x
Cc1nc2ccc(NC(=O)c3ccccc3)cc2c(=O)n1Cc1ccc(F)cc1 | 13µM* | -17.2% | u | -22.2 | x | u
COc1ccc(-c2nc3cc(NC(=O)COc4ccccc4C)ccc3o2)cc1 | -22.9% | x | -28.1% | x | x | x
COc1cc(O)cc(O)c1C(=O)/C=C/c1ccccc1 | 14.6µM* | -16.3% | 14.6µM* | -106.1* | -4.5% | -13.3%
COc1cc(NC(=O)CC2C(=O)N(c3ccccc3)C(=O)N2Cc2ccc(F)cc2)cc(OC)c1 (stereo not drawn) | 14.6µM* | x | 13µM* | x | x | x
COc1ccc(S(=O)(=O)Nc2cccc3c2O[C@H](CN(C)S(=O)(=O)c2cccs2)[C@@H](C)CN([C@H](C)CO)C3=O)cc1 | -11.1% | -2.8% | u | -10.6 | 8.3% | -0.1%
CCCCN1CCc2c([nH]c3c(C)cccc23)C1=O | u | -19.9% | 29.1µM* | -19.6 | u | -13.4%
O=C(N1CCC(n2nc(-c3ccccc3)oc2=O)CC1)C1(c2ccc(Cl)cc2)CC1 | u | -2.4% | u | -12.2 | u | -1.5%
O=C(Nc1cccc(F)c1)N1CC[C@@]2(CCCN(S(=O)(=O)c3ccccc3)C2)C1 | u | x | -5.8% | x | x | x
COC(=O)c1[nH]c2cc(C)ccc2c1NC(=O)CN1CCc2cc(OC)c(OC)cc2C1 | u | -25.6% | u | u | 14.6µM* | u
CC(C)(C)c1ccc(C(=O)Nc2ccccc2C(=O)OCc2cc(=O)n3ccsc3n2)cc1 | 1.6% | x | -6.1% | x | x | x
COC(=O)c1ccc(NC(=O)CC2C(=O)N(c3cccc(OC)c3)C(=O)N2C(C)C)cc1 (stereo not drawn) | -21.1% | x | -29.4% | x | x | x
Cc1ccc2c(c1)S/C(=C\c1cccc[n+]1C)N2CCO | 1.64µM* | -3.4% | 1.16µM* | 17.5 | u | 16.4µM*
NC(Cc1cnc[nH]1)C(=O)Nc1ccc2ccccc2c1 (stereo not drawn) | 0.7% | x | -19.4% | x | x | x
SMILES | TDP1 cell noCPT | HT1080NT lethal | TDP1 cell CPT | IL-1B inflam inh | ELG1 repair inh | HT1080 IDH1KD tx
CCOc1cc(C(=S)N2CCOCC2)ccc1OS(=O)(=O)c1ccc(C)cc1 | u | -24.5% | -11.1% | -1.1 | u | -25.8%
C=C(C)C(=O)OCC(=O)NCc1ccccc1 | 1.2% | 17.9% | 2.8% | -1.6 | -5.0% | -13.6%
COc1ccccc1N1CCN(CC(=O)c2c(C)[nH]c3cc(C)ccc23)CC1 | 18.4µM* | -6.1% | u | -9.4 | u | -9.6%
COc1ccc(Cl)cc1C(Nc1cccnc1)c1ccc2cccnc2c1O (stereo not drawn) | u | u | u | -66.4* | -11.4% | 10.3µM*
Cc1cc(OCC(=O)Nc2cccc(S(=O)(=O)NC3=NCCCCC3)c2)ccc1Cl | 2.59µM* | -6.4% | u | u | -17.4% | -1.9%
COc1ccc2[nH]c3c(NCCCN4CCCC4=O)ncnc3c2c1 | 4.0% | -2.1% | -0.3% | 9.4 | u | 0.0%
O=C(Nc1c(C(=O)N2CCN(c3ccccc3F)CC2)oc2ccccc12)c1ccc(Br)o1 | u | x | 18.4µM* | x | x | x
CC(=O)Nc1ccc(S(=O)(=O)N2CCN=C2SCc2ccc([N+](=O)[O-])cc2)cc1 | 7.31µM* | u | 11.6µM* | -28.0 | u | u
CCOC(=O)c1ccc(NC(=O)C2CCCO2)cc1 (stereo not drawn) | -11.0% | 16.7% | -18.2% | u | u | 12.2%
CCc1ccc2[nH]c(=O)c(CN(CCN(C)C)C(=O)Nc3ccccc3)cc2c1 | u | u | u | -58.6* | u | u
COc1ccccc1CNC(=O)C1CCCN(S(=O)(=O)c2ccc3c(c2)C(C)(C)C(=O)N3C)C1 (stereo not drawn) | 14.6µM* | 0.0% | u | 3.7 | -22.9% | -8.8%
NC(=O)c1cccc(Nc2nc(C(N)COCc3ccccc3)cs2)n1 (stereo not drawn) | u | -17.6% | 18.4µM* | -25.5 | x | -28.6%
C=CCSc1ncnc2c1oc1nc3c(cc12)COC(C)(C)C3 | 18.4µM* | 16.6% | -20.3% | 10.2 | 0.0% | 3.4%
O=S(=O)(Nc1ccccc1N1CCOCC1)c1ccccc1C(F)(F)F | 18.4µM* | 3.8% | u | 40.0 | -8.8% | 0.0%
CC(C)Sc1nc2sc3c(c2c2nnc(SCC(=O)NCc4ccco4)n12)CCCC3 | 18.4µM* | 5.5% | u | -19.2 | u | 3.2%
